Experimental data published in PubChem BioAssay (NCI).
Compounds without any hit were thinned out: in the full panel of roughly 83,000, 20% have a hit.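 For each line, cells grew in 96-well plates with the test compound present at a single concentration for 48 hours.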 The source made the active and inactive calls. The calls were made as follows: active = growth percent below 10; inactive = the rest.

Assays:
Experiment in all cases: NCI-60 one-dose screen, 48 h (100 = growth as untreated, 0 = no growth, -100 = all killed)
Settings in all cases: 10 µM unless noted
SR leukemia = test system: SR leukemia
RPMI-8226 leukemia = test system: RPMI-8226 leukemia
OVCAR-8 ovarian = test system: OVCAR-8 ovarian
OVCAR-5 ovarian = test system: OVCAR-5 ovarian
OVCAR-4 ovarian = test system: OVCAR-4 ovarian
SK-OV-3 ovarian = test system: SK-OV-3 ovarian
IGROV1 ovarian = test system: IGROV1 ovarian
OVCAR-3 ovarian = test system: OVCAR-3 ovarian
HS 578T breast = test system: HS 578T breast
NCI/ADR-RES ovarian = test system: NCI/ADR-RES ovarian
T-47D breast = test system: T-47D breast
BT-549 breast = test system: BT-549 breast
MDA-MB-435 melanoma = test system: MDA-MB-435 melanoma
SW-620 colon = test system: SW-620 colon
MCF7 breast = test system: MCF7 breast
HCT-116 colon = test system: HCT-116 colon
HCC-2998 colon = test system: HCC-2998 colon
KM12 colon = test system: KM12 colon

Measured: growth

C#CCOc1nc(C)cc(C)c1C#N
inactive: SR leukemia 91.8% | RPMI-8226 leukemia 111% | OVCAR-8 ovarian 102% | OVCAR-5 ovarian 95.1% | OVCAR-4 ovarian 100% | SK-OV-3 ovarian 101% | IGROV1 ovarian 102% | OVCAR-3 ovarian 110% | HS 578T breast 101% | NCI/ADR-RES ovarian 103% | T-47D breast 96.2% | BT-549 breast 106% | MDA-MB-435 melanoma 99.9% | SW-620 colon 96.5% | MCF7 breast 95.5% | HCT-116 colon 99.4% | HCC-2998 colon 103% | KM12 colon 102%

Oc1c(CN2CCCC2)cc(COCc2ccc(Br)cc2)c2cccnc12
active: SR leukemia 3.12% | RPMI-8226 leukemia 1% | OVCAR-8 ovarian -27% | OVCAR-4 ovarian -5.71% | SK-OV-3 ovarian -17.4% | IGROV1 ovarian -6.09% | OVCAR-3 ovarian -4.02% | NCI/ADR-RES ovarian -40.9% | T-47D breast -7.63% | SW-620 colon 5.64% | HCT-116 colon 1.8%
inactive: OVCAR-5 ovarian 29.6% | HS 578T breast 45.2% | BT-549 breast 14.9% | MDA-MB-435 melanoma 24.1% | MCF7 breast 11.7% | HCC-2998 colon 21.5% | KM12 colon 20.6%

N/C(=N\c1nc2ccccc2s1)NC(=O)Nc1cccc(Cl)c1
inactive: SR leukemia 14.8% | RPMI-8226 leukemia 41.6% | OVCAR-8 ovarian 47.7% | OVCAR-5 ovarian 67.5% | OVCAR-4 ovarian 62.3% | SK-OV-3 ovarian 41.9% | IGROV1 ovarian 35.5% | OVCAR-3 ovarian 15.8% | HS 578T breast 17.5% | NCI/ADR-RES ovarian 11.8% | T-47D breast 42.6% | BT-549 breast 42.8% | SW-620 colon 31.9% | MCF7 breast 21.2% | HCT-116 colon 16% | HCC-2998 colon 73% | KM12 colon 22.9%
active: MDA-MB-435 melanoma 1.08%

Cc1ccc(Cc2cnc(NC(=O)c3ccc4noc(-c5ccccc5)c4c3)s2)cc1
inactive: SR leukemia 85% | RPMI-8226 leukemia 79.3% | OVCAR-8 ovarian 89.1% | OVCAR-5 ovarian 105% | OVCAR-4 ovarian 86.4% | SK-OV-3 ovarian 108% | IGROV1 ovarian 96.3% | OVCAR-3 ovarian 107% | HS 578T breast 95.7% | NCI/ADR-RES ovarian 92.5% | T-47D breast 78.7% | BT-549 breast 99.6% | MDA-MB-435 melanoma 85.8% | SW-620 colon 89.1% | MCF7 breast 69.8% | HCT-116 colon 86.7% | HCC-2998 colon 99.7% | KM12 colon 91.3%

CC/C=C1/C(=O)C=C[C@@H]1C/C=C\CCCC(=O)O
inactive: SR leukemia 20% | RPMI-8226 leukemia 19.9% | OVCAR-8 ovarian 66.5% | OVCAR-5 ovarian 123% | OVCAR-4 ovarian 86.9% | SK-OV-3 ovarian 111% | IGROV1 ovarian 114% | OVCAR-3 ovarian 82.2% | HS 578T breast 69.1% | NCI/ADR-RES ovarian 91.5% | T-47D breast 71.8% | BT-549 breast 76.5% | MDA-MB-435 melanoma 54.1% | SW-620 colon 43.5% | MCF7 breast 19.8% | HCT-116 colon 35.5% | HCC-2998 colon 95.1% | KM12 colon 63.4%

COc1ccc2cc(-c3cc(OC)c(OC)c(OC)c3)c(=O)oc2c1
inactive: SR leukemia 26.8% | RPMI-8226 leukemia 83.6% | OVCAR-8 ovarian 82.8% | OVCAR-5 ovarian 94.2% | OVCAR-4 ovarian 79.9% | SK-OV-3 ovarian 72% | IGROV1 ovarian 82.3% | OVCAR-3 ovarian 81.8% | HS 578T breast 75.5% | NCI/ADR-RES ovarian 49% | T-47D breast 56.5% | BT-549 breast 50.1% | SW-620 colon 44.3% | MCF7 breast 37.5% | HCT-116 colon 46.9% | HCC-2998 colon 86.6% | KM12 colon 65.8%
active: MDA-MB-435 melanoma 7.5%

C=CCn1c(C)nc2cc(Nc3nc(N4CCCC4)nc4ccccc34)ccc21
inactive: RPMI-8226 leukemia 55% | OVCAR-8 ovarian 84.1% | OVCAR-5 ovarian 123% | OVCAR-4 ovarian 91.3% | SK-OV-3 ovarian 123% | IGROV1 ovarian 95.4% | OVCAR-3 ovarian 105% | HS 578T breast 86.8% | NCI/ADR-RES ovarian 83.3% | T-47D breast 105% | BT-549 breast 96.9% | MDA-MB-435 melanoma 92.4% | SW-620 colon 75% | MCF7 breast 61.9% | HCT-116 colon 19.6% | HCC-2998 colon 23.3% | KM12 colon 70.1%
active: SR leukemia 5.75%

Cc1cc(NCCCCNc2ccnc3cc(Cl)ccc23)nc(Nc2ccc(C(=O)N3CCCC3)cc2)n1
active: SR leukemia -28.9% | RPMI-8226 leukemia 2.17% | T-47D breast -31.2% | MDA-MB-435 melanoma -45% | SW-620 colon -11.8% | HCT-116 colon 2.57% | HCC-2998 colon 8.57%
inactive: OVCAR-8 ovarian 11.5% | OVCAR-5 ovarian 108% | OVCAR-4 ovarian 48.4% | SK-OV-3 ovarian 106% | IGROV1 ovarian 81.9% | OVCAR-3 ovarian 60.6% | HS 578T breast 89.8% | NCI/ADR-RES ovarian 94.8% | BT-549 breast 93.2% | MCF7 breast 12.7% | KM12 colon 55.7%

C[C@H](NC(=O)[C@@H]1CSSC[C@@H](NC(=O)c2nc3ccccc3cc2O)C(=O)NCC(=O)N1C)c1ccccc1
active: SR leukemia -17.5% | OVCAR-3 ovarian -51.4% | T-47D breast -35.6% | SW-620 colon -35.4% | MCF7 breast -2.09%
inactive: RPMI-8226 leukemia 22.6% | OVCAR-8 ovarian 26.3% | OVCAR-5 ovarian 45.6% | OVCAR-4 ovarian 94.3% | SK-OV-3 ovarian 71.7% | IGROV1 ovarian 71.6% | HS 578T breast 33% | NCI/ADR-RES ovarian 91.5% | BT-549 breast 44.3% | MDA-MB-435 melanoma 23.9% | HCT-116 colon 12.8% | HCC-2998 colon 55.1% | KM12 colon 19.8%

Cc1ccc2nc3ccccc3c(NCc3ccccc3)c2c1
inactive: OVCAR-8 ovarian 33.5% | OVCAR-5 ovarian 40.4% | OVCAR-4 ovarian 32.8% | SK-OV-3 ovarian 64.3% | IGROV1 ovarian 15.8% | OVCAR-3 ovarian 66% | HS 578T breast 69.8% | NCI/ADR-RES ovarian 29.8% | T-47D breast 63.6% | BT-549 breast 69% | MDA-MB-435 melanoma 58.2% | SW-620 colon 24.3% | MCF7 breast 11.2% | KM12 colon 56.3%
active: SR leukemia 4.1% | RPMI-8226 leukemia 6.82% | HCT-116 colon 9.4% | HCC-2998 colon -21.4%

N=C(N)c1ccc(-c2ccc(-c3cncc4ccccc34)s2)s1
inactive: SK-OV-3 ovarian 64.4% | BT-549 breast 36.9%
active: SR leukemia -29.3% | RPMI-8226 leukemia -33.5% | OVCAR-8 ovarian -67.9% | OVCAR-5 ovarian -69.3% | OVCAR-4 ovarian -90.4% | IGROV1 ovarian -75.1% | OVCAR-3 ovarian -85.5% | HS 578T breast -49.6% | NCI/ADR-RES ovarian -53% | T-47D breast -58.3% | MDA-MB-435 melanoma -91.2% | SW-620 colon -68.4% | MCF7 breast -68.7% | HCT-116 colon -84.4% | HCC-2998 colon -78.3% | KM12 colon -78.8%

COc1cccc(-c2nn(-c3ccccc3)cc2-c2ccnc(NCCNC(=O)Nc3ccc(Cl)c(Cl)c3)c2)c1
inactive: RPMI-8226 leukemia 11.9% | OVCAR-5 ovarian 41.7% | OVCAR-4 ovarian 36.4% | IGROV1 ovarian 44% | T-47D breast 12.6% | SW-620 colon 18.3%
active: SR leukemia -26.4% | OVCAR-8 ovarian 7.05% | SK-OV-3 ovarian 9.85% | OVCAR-3 ovarian -6.87% | HS 578T breast -22.1% | NCI/ADR-RES ovarian -22.2% | BT-549 breast -4.67% | MDA-MB-435 melanoma -66.9% | MCF7 breast 6.67% | HCT-116 colon 0.717% | HCC-2998 colon -37.1% | KM12 colon -33.8%

COC(=O)[C@]12CC[C@@H](C)[C@H](C)[C@@H]1C1=CC[C@@H]3[C@@]4(C)C(C=O)=C[C@@](C)(COC(C)=O)C4=CC[C@@]3(C)[C@]1(C)CC2
inactive: OVCAR-8 ovarian 13.2% | OVCAR-5 ovarian 12.9% | OVCAR-4 ovarian 17% | IGROV1 ovarian 12.9% | NCI/ADR-RES ovarian 12.5%
active: SR leukemia -30.5% | RPMI-8226 leukemia -9.49% | SK-OV-3 ovarian 6.81% | OVCAR-3 ovarian -67.3% | HS 578T breast -12.9% | T-47D breast -5.34% | BT-549 breast -16% | MDA-MB-435 melanoma -0.255% | SW-620 colon -43.8% | MCF7 breast 5.08% | HCT-116 colon -67.5% | HCC-2998 colon -14.6% | KM12 colon 2.7%

NC(=O)c1ccc[n+](Cc2ccc(Cl)cc2Cl)c1
active: SR leukemia 7.84%
inactive: RPMI-8226 leukemia 93% | OVCAR-8 ovarian 99.5% | OVCAR-5 ovarian 96.9% | OVCAR-4 ovarian 109% | SK-OV-3 ovarian 97.2% | IGROV1 ovarian 105% | OVCAR-3 ovarian 109% | HS 578T breast 99.4% | NCI/ADR-RES ovarian 111% | T-47D breast 85.3% | BT-549 breast 76% | MDA-MB-435 melanoma 107% | SW-620 colon 103% | MCF7 breast 95.7% | HCT-116 colon 80% | HCC-2998 colon 93.3% | KM12 colon 101%

CC(=O)[C@@H]1CC[C@]2(COS(=O)(=O)c3ccc(C)cc3)CC[C@]3(C)[C@H](CC[C@@H]4[C@@]5(C)CCCNC(C)(C)[C@@H]5CC[C@]43C)[C@@H]12
active: SR leukemia -24.6% | SW-620 colon 9.71%
inactive: RPMI-8226 leukemia 46.4% | OVCAR-8 ovarian 84% | OVCAR-5 ovarian 81% | OVCAR-4 ovarian 60.6% | SK-OV-3 ovarian 91.1% | IGROV1 ovarian 58.2% | OVCAR-3 ovarian 88.1% | HS 578T breast 81.7% | NCI/ADR-RES ovarian 78.8% | T-47D breast 49.7% | BT-549 breast 82.6% | MDA-MB-435 melanoma 52.2% | MCF7 breast 58.2% | HCT-116 colon 32.8% | HCC-2998 colon 26.6% | KM12 colon 52.3%

Cc1cc(N2CCCC2)nc(NCc2cc(Nc3ccnc4cc(Cl)ccc34)ccc2F)n1
inactive: SK-OV-3 ovarian 26.8% | BT-549 breast 55.2%
active: SR leukemia -28.1% | RPMI-8226 leukemia -44.2% | OVCAR-8 ovarian -54.5% | OVCAR-5 ovarian -11.8% | OVCAR-4 ovarian -14.9% | IGROV1 ovarian -18.4% | OVCAR-3 ovarian -86.9% | HS 578T breast -34.5% | NCI/ADR-RES ovarian -33.7% | T-47D breast -54.7% | MDA-MB-435 melanoma -96.1% | SW-620 colon -71.1% | MCF7 breast -56.1% | HCT-116 colon -76.3% | HCC-2998 colon -74.9% | KM12 colon -58.8%
